Results from PubChem BioAssay.
Activity calls are given as the source filed them.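 How the source made its calls: active means visually confirmed hit in the image check and inhibition above 20%; inconclusive means visually confirmed hit but inhibition not above 20%; inactive means no visual hit in the image check.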

Test: inhibitors of E-selectin induction by TNFa, primary screen, imaging, HUVEC, immunofluorescence, MLSMR starter and 10KST1 sets (AID 487);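 on inhibition: signal is fraction of cell area covered by stained E-selectin grains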;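 on nuclei count: 100% = median nuclei count of all wells on the same plate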
Details: HUVEC TNFalpha-induced E-selectin immunofluorescence imaging, at 2 µM; inhibition: stronger effect = higher value; nuclei count: measured here: cell number, toxicity

Structure (SMILES) | nuclei count [%] | inhibition
CC(=O)Nc1cc2c(nc1C)nc(C)n2Cc1ccc(Br)cc1 | 118 | -83.5% (inactive)
COc1ccc(C(C)N2CC34C=CC(O3)C(C(=O)OCC(C)C)C4C2=O)cc1 (stereo not given) | 93.5 | 8.2% (inactive)
COc1ccc2nc3oc(C(=O)NC4CCN(Cc5ccccc5)CC4)cc3cc2c1 | 110 | -9.9% (inactive)
CN(C)c1ccc(-c2nn3c(-c4ccc(Cl)cc4Cl)nnc3s2)cc1 | 96.6 | 42.5% (inactive)
COc1ccc(S(=O)(=O)NC(C)C(=O)Nc2cccc(C(C)=O)c2)cc1 (stereo not given) | 62.6 | -2.9% (inactive)
O=C(Nc1cccc2ccccc12)N1CCN(c2ccccc2)CC1 | 100 | -12.2% (inactive)
O=c1ccc2cc3c([nH]c4ccc(Br)cc43)oc-2c1O | 109 | -84.7% (inactive)
CCCCSc1cc(C)nc2ncnn12 | 119 | 12.1% (inactive)
CCN1C(=O)CC(N2CCC(Nc3ccc(F)cc3)CC2)C1=O (stereo not given) | 94.1 | -72% (inactive)
CCOc1ccccc1NC(=O)CCSc1nc2n[nH]c(C)c2c(=N)n1-c1ccccc1Cl | 62.2 | 30.1% (inactive)
c1ccc(-n2c(Sc3cnccn3)nnc2-c2cccs2)cc1 | 149 | -37.1% (inactive)
C=C(C)Cn1c(N2CC(C)CC(C)C2)nc2c1c(=O)[nH]c(=O)n2C (stereo not given) | 108 | -8.5% (inactive)
CCC1(C(=O)OC)NC(c2cccc(F)c2)C2C(=O)N(C)C(=O)C21 (stereo not given) | 112 | -167% (inactive)
Cc1ccccc1-n1c(SCc2c(C)noc2C)nnc1-c1ccncc1 | 115 | -87% (inactive)
COC(=O)C1=C(C)n2nnnc2NC1c1ccc(Cl)cc1 (stereo not given) | 80.4 | -119% (inactive)
CCc1ccc(C2CC(c3ccccc3)n3ncnc3N2)cc1 (stereo not given) | 70.6 | -22.9% (inactive)
CCN(C(=O)c1cn(C)c(=O)c2cc(OC)c(OC)cc12)c1ccccc1C | 114 | -21.1% (inactive)
COc1ccccc1-n1c(C)nnc1SCC(=O)Nc1cccc(C(C)=O)c1 | 95.1 | 52.4% (inactive)
O=C(Nc1ccc(N2CCOCC2)c(Cl)c1)c1ccc(Br)o1 | 104 | -109% (inactive)
Cc1cccc(-n2c(=O)cc(N3CCN(c4ccc(F)cc4)CC3)[nH]c2=O)c1 | 83.6 | 15.8% (inactive)

Structure (SMILES) | nuclei count [%] | inhibition
N#CCCN1CCN(S(=O)(=O)c2ccc(S(=O)(=O)NC3CCCC3)cc2)CC1 | 126 | -2.1% (inactive)
O=C(c1ccccc1Br)N1CCN(c2ccccc2)CC1 | 123 | -38.7% (inactive)
O=C(Cc1cccs1)NCc1ccc(F)cc1 | 93.3 | 56.1% (active)
CCn1c(SCC(=O)NC)nnc1C(C)C | 104 | -17.9% (inactive)
O=C(C1CCC(N2C(=O)C3CC=CCC3C2=O)CC1)N1CCCCC1 (stereo not given) | 97.6 | 23.7% (inactive)
O=C1CC(c2ccccc2)Cc2nc(N3CCc4ccccc43)ncc21 (stereo not given) | 183 | -134% (inactive)
Cc1nc2cc(Cl)ccc2n1CCO | 115 | 15.4% (inactive)
O=C(CCCc1cccs1)Nc1nc2c(s1)CCCC2 | 150 | -164% (inactive)
O=C(CN1C(=O)CCS(=O)(=O)c2ccccc21)NCc1ccc(F)cc1 | 124 | -92.3% (inactive)
CCN1C(=O)c2cccc3c(NC(=O)c4ccc(S(=O)(=O)N(C)C)cc4)ccc1c23 | 111 | -23.9% (inactive)
Cc1oc(-c2cccc(Cl)c2)nc1CN1CCC(C(=O)N2CCN(c3ccccc3F)CC2)CC1 | 108 | -73.6% (inactive)
C=CCOc1ccc(/C=N/n2cncn2)cc1OC | 81.6 | -39.8% (inactive)
Cc1ccc(-c2csc3ncn(-n4c(C)ccc4C)c(=O)c23)o1 | 66.1 | 55.1% (active)
c1ccc2c(c1)CNC1(CCCCC1)C2 | 103 | -2.1% (inactive)
COc1cc(C2CC(=O)NC3=C2C(=O)CC(C)(C)C3)ccc1O (stereo not given) | 105 | 2.8% (inactive)
c1cncc(-c2nnc3n2N=C(c2cccs2)CS3)c1 | 107 | -28.3% (inactive)
COC(=O)CCn1nnc(-c2cccs2)n1 | 96 | -34.8% (inactive)
O=C(CCn1c(=O)sc2ccccc21)Nc1nccs1 | 98.6 | -53% (inactive)
COc1ccc(N(CC(=O)O)S(=O)(=O)c2ccc(OC)c(OC)c2)cc1 | 111 | -11.5% (inactive)
CCC(C)NC(=O)C1c2cc(OC)c(OC)cc2C(=O)N(C)C1c1ccc(OC)cc1 (stereo not given) | 52.6 | 43.7% (inactive)
